Calls of active or inactive are those of the source. Rule for the calls: active = hit-call score of the fitted dose curve at least 0.9, where 1 is the maximum; inactive = score below 0.9.
What was measured:
[1] = ATG_CRE_CIS: Attagene CIS-FACTORIAL HepG2 Assay for human cAMP Responsive Element (CRE) binding protein 3 (AID 2282926); settings: HepG2 CRE cis-reporter, Attagene multiplexed mRNA; actives raise or lower the signal
Procedure, shortened: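 Transfected HepG2 were treated for 24 hours, then RNA was extracted and reporter cDNA amplified with sequence-specific primers. Labelled fragments were separated by capillary electrophoresis, and the CRE signal was fitted bidirectionally with DMSO as baseline.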

[2] = target: CCAAT/enhancer-binding protein beta (Homo sapiens) (UniProt P17676); test: ATG_C_EBP_CIS: Attagene CIS-FACTORIAL HepG2 Assay for human CCAAT/Enhancer Binding Protein (C/EBP) beta (AID 2282927); settings: HepG2 Attagene cis-factorial transcription factor reporter; actives raise or lower the signal
Procedure, shortened: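 Changes in reporter mRNA, rather than exogenous chimeric receptor activity, reflect native C/EBP signalling in transfected HepG2 cells dosed for 24 h; transcripts are detected by RT-PCR and capillary electrophoresis.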

[3] = ATG_CMV_CIS: Attagene CIS-FACTORIAL HepG2 Assay for human CMV (Internal Marker) (AID 2282928); settings: HepG2 CMV promoter reporter, transcription factor profiling; actives raise or lower the signal;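 note: endpoint acts as a background internal control marker rather than a target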
Procedure, shortened: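 HepG2 cells transiently transfected with multiple cis-regulated reporter units; 24 h compound exposure. Reporter mRNA quantified by RT-PCR, 6-FAM primer-extension labeling, HpaI digestion and capillary electrophoresis; bidirectional fitting against DMSO baseline.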

[4] = ATG_DR4_LXR_CIS: Attagene CIS-FACTORIAL HepG2 Assay for human Liver X Receptor (LXR), DR4 submotif (AID 2282929); settings: HepG2 Attagene DR4 cis-reporter, mRNA transcription; actives raise or lower the signal
Procedure, shortened: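 HepG2 cells transiently transfected with cis-promoter-driven multiplexed reporter units (DR4 element) were dosed for 24 h. Reporter mRNA was quantified by RT-PCR, fluorescent primer extension, HpaI digestion and capillary electrophoresis; bidirectional fitting versus DMSO baseline.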

[5] = target: Aryl hydrocarbon receptor (Homo sapiens) (UniProt P35869); test: ATG_Ahr_CIS: Attagene CIS-FACTORIAL HepG2 Assay for human Aryl Hydrocarbon Receptor (Ahr) (AID 2282930); settings: HepG2 AhR cis-factorial reporter transcription; actives raise or lower the signal
Procedure, shortened: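 HepG2, transient MRTU (cis) transfection, 24 h exposure. RNA → cDNA → PCR → 6-FAM primer extension → HpaI 2 h 37 C → CE. Fit: bidirectional, DMSO baseline.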

[6] = ATG_AP_2_CIS: Attagene CIS-FACTORIAL HepG2 Assay for human Activator Protein 2 (AP-2) (AID 2282932); settings: HepG2 AP-2 cis-reporter, Attagene transcription factor profiling; actives raise or lower the signal
Procedure, shortened: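 Step one: transient transfection of HepG2 with reporter transcription units. Step two: 24 h chemical exposure. Step three: RNA extraction, RT-PCR, labelled fragment analysis by capillary electrophoresis; DMSO serves as baseline.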

[7] = ATG_BRE_CIS: Attagene CIS-FACTORIAL HepG2 Assay for human Bone Morphogenetic Protein (BMP) Response Element (BRE) (AID 2282933); settings: HepG2 BMP response element reporter, Attagene transcription factor profiling; actives raise or lower the signal
Procedure, shortened: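 HepG2 cells transiently transfected with CIS reporter units (endogenous TF activity, BMP response element), dosed 24 h. Reporter mRNA quantified by RT-PCR, fluorescent labelling and capillary electrophoresis; bidirectional fit vs DMSO baseline.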

[8] = target: Retinoic acid receptor alpha (Homo sapiens) (UniProt P10276); test: ATG_DR5_RAR_CIS: Attagene CIS-FACTORIAL HepG2 Assay for human Retinoic Acid Receptor Alpha (RARE), DR5 submotif (AID 2282934); settings: HepG2 Attagene cis-factorial RARE DR5 reporter, mRNA; actives raise or lower the signal;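 for AC50: reporter responds to endogenous RAR alpha beta and gamma in HepG2 not RARA alone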
Procedure, shortened: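 HepG2, transient cis-reporter transfection, 24 h exposure. mRNA readout: RT-PCR, FAM label, HpaI cut, capillary electrophoresis. DMSO baseline, gain/loss fitting.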

[9] = target: Transcription factor E2F1 (Homo sapiens) (UniProt Q01094); test: ATG_E2F_CIS: Attagene CIS-FACTORIAL HepG2 Assay for human E2F Transcription Factor 1 (AID 2282935); settings: HepG2 Attagene cis-reporter, E2F reporter RNA transcripts; actives raise or lower the signal
Procedure, shortened: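 Total RNA from 24 h-treated, reporter-transfected HepG2 cells undergoes DNase I treatment, oligo(dT) reverse transcription, PCR and 6-FAM primer extension before capillary electrophoresis.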

[10] = ATG_AP_1_CIS: Attagene CIS-FACTORIAL HepG2 Assay for human Activator Protein 1 (AP-1) (AID 2282931); settings: HepG2 Attagene cis-factorial AP-1 reporter mRNA; actives raise or lower the signal
Procedure, shortened: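 HepG2 cells transiently transfected with cis-element-driven multiplex reporter units; 24 h compound exposure. Reporter mRNA quantified by RT-PCR, FAM-labelled fragments resolved by capillary electrophoresis; bidirectional fit versus DMSO baseline.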

Measured: AC50

Sequence of Aryl hydrocarbon receptor (Homo sapiens) (P35869 whole entry, looked up): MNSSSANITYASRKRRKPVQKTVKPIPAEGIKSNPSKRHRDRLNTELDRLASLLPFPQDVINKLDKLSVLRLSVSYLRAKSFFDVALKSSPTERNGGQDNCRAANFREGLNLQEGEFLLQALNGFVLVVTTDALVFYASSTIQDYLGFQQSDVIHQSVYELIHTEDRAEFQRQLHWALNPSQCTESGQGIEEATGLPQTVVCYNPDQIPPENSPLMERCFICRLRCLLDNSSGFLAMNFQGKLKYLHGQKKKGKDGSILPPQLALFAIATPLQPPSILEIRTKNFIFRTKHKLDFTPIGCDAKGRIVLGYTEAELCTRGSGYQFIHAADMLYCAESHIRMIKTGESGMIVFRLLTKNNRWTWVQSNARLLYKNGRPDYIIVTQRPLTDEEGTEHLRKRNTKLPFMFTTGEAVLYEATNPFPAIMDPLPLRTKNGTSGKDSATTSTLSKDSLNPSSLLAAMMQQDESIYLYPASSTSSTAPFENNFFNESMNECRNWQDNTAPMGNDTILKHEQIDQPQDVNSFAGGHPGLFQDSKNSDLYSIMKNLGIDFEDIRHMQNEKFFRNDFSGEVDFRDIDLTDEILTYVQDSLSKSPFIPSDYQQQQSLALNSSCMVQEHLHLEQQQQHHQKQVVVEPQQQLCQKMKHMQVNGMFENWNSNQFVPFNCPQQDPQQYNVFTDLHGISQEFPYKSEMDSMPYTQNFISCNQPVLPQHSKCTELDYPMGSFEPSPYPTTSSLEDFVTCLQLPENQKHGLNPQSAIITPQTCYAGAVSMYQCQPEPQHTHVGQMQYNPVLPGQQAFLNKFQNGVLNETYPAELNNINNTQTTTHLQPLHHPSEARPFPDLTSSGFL
Sequence of Transcription factor E2F1 (Homo sapiens) (Q01094 whole entry, looked up): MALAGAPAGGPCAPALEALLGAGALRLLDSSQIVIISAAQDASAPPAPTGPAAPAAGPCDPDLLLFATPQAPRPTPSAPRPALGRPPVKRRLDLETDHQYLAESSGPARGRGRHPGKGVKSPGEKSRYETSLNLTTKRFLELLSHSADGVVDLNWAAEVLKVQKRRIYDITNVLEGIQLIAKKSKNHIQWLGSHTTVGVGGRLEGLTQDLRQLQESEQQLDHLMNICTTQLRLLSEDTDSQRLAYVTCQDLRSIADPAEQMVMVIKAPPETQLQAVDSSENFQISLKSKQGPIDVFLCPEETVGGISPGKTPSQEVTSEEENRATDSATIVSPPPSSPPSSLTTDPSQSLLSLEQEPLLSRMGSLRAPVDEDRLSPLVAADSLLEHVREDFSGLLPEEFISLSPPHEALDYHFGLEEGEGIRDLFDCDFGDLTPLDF
Sequence of CCAAT/enhancer-binding protein beta (Homo sapiens) (P17676 whole entry, looked up): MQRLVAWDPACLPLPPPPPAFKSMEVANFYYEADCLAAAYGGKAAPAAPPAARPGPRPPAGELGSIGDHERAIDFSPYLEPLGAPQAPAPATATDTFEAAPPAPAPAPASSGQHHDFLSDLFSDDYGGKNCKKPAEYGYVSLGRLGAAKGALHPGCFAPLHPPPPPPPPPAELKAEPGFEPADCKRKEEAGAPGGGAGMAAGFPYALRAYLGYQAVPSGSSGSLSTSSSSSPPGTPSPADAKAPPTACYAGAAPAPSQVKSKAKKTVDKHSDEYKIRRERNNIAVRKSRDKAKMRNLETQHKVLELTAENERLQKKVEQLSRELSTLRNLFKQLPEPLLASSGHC
Sequence of Retinoic acid receptor alpha (Homo sapiens) (P10276 whole entry, looked up): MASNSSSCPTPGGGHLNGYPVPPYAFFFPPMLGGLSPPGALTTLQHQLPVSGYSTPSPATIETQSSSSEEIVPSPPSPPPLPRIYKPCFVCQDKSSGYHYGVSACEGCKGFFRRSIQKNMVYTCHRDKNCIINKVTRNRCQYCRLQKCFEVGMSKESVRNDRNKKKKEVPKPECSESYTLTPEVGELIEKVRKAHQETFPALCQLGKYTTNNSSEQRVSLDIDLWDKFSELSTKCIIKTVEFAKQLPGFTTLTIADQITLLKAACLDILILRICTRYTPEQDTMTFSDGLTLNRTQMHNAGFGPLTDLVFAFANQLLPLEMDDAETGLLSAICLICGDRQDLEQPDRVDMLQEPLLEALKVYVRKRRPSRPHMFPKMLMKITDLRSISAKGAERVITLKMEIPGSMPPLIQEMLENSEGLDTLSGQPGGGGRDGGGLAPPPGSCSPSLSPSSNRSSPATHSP

CC(=O)OCc1ccco1
not listed: [10]
inactive: all other assays above

CCc1ccc2c(c1)C(=O)c1ccccc1C2=O
active: [5] 5.39 µM
not listed: [6]
inactive: all other assays above

CCCCCCCCCCOC(C)=O
not listed: [10]
inactive: all other assays above

c1ccc2c(c1)ccc1cc3c(ccc4ccccc43)cc12
active: [5] 0.0244 µM
not listed: [10]
inactive: all other assays above

COC(=O)c1c(C)cc(O)c(C)c1O
not listed: [10]
inactive: all other assays above

CC(=O)NS(=O)(=O)c1ccc(N)cc1
not listed: [6] | [7]
inactive: all other assays above

CC/C=C\C/C=C\C/C=C\CCCCCCCC(=O)O
active: [1] 173 µM | [4] 153 µM | [10] 161 µM
not listed: [6]
inactive: all other assays above

CCOC(=O)CC(C(C)=O)C(C)=O
not listed: [4]
inactive: all other assays above

c1ccc2c(c1)ccc1ncccc12
active: [3] 19.2 µM | [5] 7.77 µM | [6] 178 µM | [7] 76.4 µM | [8] 58 µM
inactive: [1] | [2] | [4] | [9]

CC=CC(=O)N(CC)c1ccccc1C
not listed: [4]
inactive: all other assays above

CC(C)c1ccc(C#N)cc1
not listed: [7] | [10]
inactive: all other assays above

O=C(O)CCCC[C@@H]1SC[C@@H]2NC(=O)N[C@@H]21
not listed: [10]
inactive: all other assays above

NNC(=O)c1cccc(C(=O)NN)c1
not listed: [10]
inactive: all other assays above

CNC(=S)N(C)C
not listed: [10]
inactive: all other assays above

CC(C)c1ccc(C=O)cc1
not listed: [10]
inactive: all other assays above

CC(C)(C)c1ccc(OC(=O)c2ccccc2O)cc1
active: [3] 34.7 µM
not listed: [10]
inactive: all other assays above

CC1=CC[C@H]2C[C@@H]1C2(C)C
not listed: [5] | [6]
inactive: all other assays above

C/C=C\C/C=C/CCCCCCCCOC(C)=O
active: [4] 122 µM | [7] 67.9 µM
not listed: [10]
inactive: all other assays above

Cc1cccc(N(C)C(=S)Oc2ccc3ccccc3c2)c1
not listed: [10]
inactive: all other assays above

C=C(C)CCO
not listed: [4]
inactive: all other assays above

CCc1nccnc1C
not listed: [4]
inactive: all other assays above

CCCCCC/C=C\CCCCCCCC(=O)O
active: [1] 34.7 µM | [4] 27.3 µM | [8] 34.2 µM
not listed: [10]
inactive: all other assays above

Cc1ccccc1C
not listed: [4]
inactive: all other assays above

OCCN(CCO)c1ccccc1
active: [5] 13.7 µM
not listed: [6] | [7] | [9]
inactive: all other assays above

CCC(C)C=O (centres undefined)
not listed: [4]
inactive: all other assays above

CC1=NC(C)OC1C (centres undefined)
active: [3] 153 µM | [10] 100 µM
not listed: [4]
inactive: all other assays above

CCCCCCCCCCOS(=O)(=O)O
active: [4] 67 µM | [8] 61.3 µM
not listed: [7] | [10]
inactive: all other assays above

N[C@H]1C(O)O[C@H](CO)[C@H](O)[C@@H]1O (some centres undefined)
not listed: [3]
inactive: all other assays above

C=CC(C)(C)C
not listed: [3] | [9]
inactive: all other assays above

O=C1OC(=O)c2cc(Oc3ccc4c(c3)C(=O)OC4=O)ccc21
not listed: [3]
inactive: all other assays above

O=C(Nc1cccc(C(F)(F)F)c1)c1cc(Br)cc(Br)c1O
active: [1] 100 µM | [4] 38.3 µM | [6] 5.76 µM | [7] 1.08 µM
not listed: [3]
inactive: all other assays above

O=C1CCCCCCCCCCC(=O)OCCO1
not listed: [4] | [7]
inactive: all other assays above

NC(=O)OCC(COC(N)=O)c1ccccc1
not listed: [3] | [9]
inactive: all other assays above

C=CCOc1c(Br)cc(Br)cc1Br
not listed: [3] | [7]
inactive: all other assays above

CCOC(=O)c1ccc(N(C)C)cc1
active: [5] 44.4 µM
not listed: [4]
inactive: all other assays above

Clc1nc2ccccc2s1
not listed: [3] | [6]
inactive: all other assays above

O=C1C=CC(=O)O1
not listed: [4]
inactive: all other assays above

CC1(C)O[C@@H]2C[C@H]3[C@@H]4C[C@H](F)C5=CC(=O)C=C[C@]5(C)[C@@]4(F)[C@@H](O)C[C@]3(C)[C@]2(C(=O)CO)O1
not listed: [4] | [10]
inactive: all other assays above

CN(C)c1ccc(C(=N)c2ccc(N(C)C)cc2)cc1
inactive: [10] | [6] | [9]
active: [1] 0.399 µM | [2] 0.871 µM | [4] 0.056 µM | [5] 0.334 µM | [7] 7.22 µM | [8] 7.38 µM

CC=C1CC2C=CC1C2 (centres undefined)
not listed: [4] | [10]
inactive: all other assays above

C1CN(SSN2CCOCC2)CCO1
not listed: [4]
inactive: all other assays above

O=C(Oc1ccccc1)c1ccc2ccccc2c1O
inactive: [1] | [2] | [4] | [8] | [9]
active: [5] 17 µM | [10] 97.4 µM

C=CC(=O)OCCOC(=O)C=C
active: [4] 27.4 µM | [10] 126 µM | [6] 27.2 µM
not listed: [3]
inactive: all other assays above

CCCCC/C=C\CCC=O
not listed: [4] | [7]
inactive: all other assays above

Cc1ccc(OC(=O)CC(C)C)cc1
not listed: [3] | [10]
inactive: all other assays above

CCCCCCCOC(=O)CCC
not listed: [3]
inactive: all other assays above

c1cc(C(c2ccc(OCC3CO3)cc2)C(c2ccc(OCC3CO3)cc2)c2ccc(OCC3CO3)cc2)ccc1OCC1CO1 (centres undefined)
active: [1] 30.7 µM | [4] 33.1 µM
not listed: [3] | [7]
inactive: all other assays above

CCCCCCCCCCCCCCCC[N+](C)(C)CC
active: [4] 9.13 µM | [10] 16.3 µM | [6] 12.6 µM
not listed: [3] | [9]
inactive: all other assays above

CNC(=S)NN
not listed: [3]
inactive: all other assays above

CCCCCCCC(C)=O
not listed: [3]
inactive: all other assays above

CC(=O)Nc1ccc2c(c1)Cc1cc(NC(C)=O)ccc1-2
not listed: [3] | [10]
inactive: all other assays above

OCCNCc1ccccc1
not listed: [3]
inactive: all other assays above

Cc1cccc(C(=O)O)c1
not listed: [3] | [10]
inactive: all other assays above

COc1ccc(-c2coc3cc(O)ccc3c2=O)cc1
active: [5] 20 µM
not listed: [4] | [7]
inactive: all other assays above
